# Data taken from PubChem BioAssay AID1159580 (chemical genetic matrix, 2015).
# “And” between values parts separate entries of the source, which are not always exact repeats. Equal values may be shown once. Among all 5,500 compounds or so, about 2,000 (36%) were called active. Not shown: some 18% with an inconclusive outcome. Rule as the data show it: active = normalized growth mostly below about 0.91 (no sharp cut-off); inconclusive = no clear call, values can overlap the other calls; inactive = mostly above about 0.92. This is one part of the list. A structure can be active in one record and inactive in another.
# Experiment: chemical genetic growth profiling, strain panel (AID 1159580);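 also: tested at 20 µM; growth read once vehicle control cultures reached saturation at 30 °C; 1 = growth at the plate median or of vehicle wells; lower values mean less growth of the strain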
# Details: S. cerevisiae deletion strains, growth OD
# [1] = locus YAL013W, strain DEP1, stronger effect = lower value
# [2] = locus YAL040C, strain CLN3, stronger effect = lower value
# [3] = locus YCL061C, strain MRC1 (second series), stronger effect = lower value
# [4] = locus YDR363W, strain ESC2, stronger effect = lower value
# [5] = locus YER002W, strain NOP16, stronger effect = lower value
# [6] = locus YGR078C, strain PAC10, stronger effect = lower value
# [7] = locus YGR229C, strain SMI1, stronger effect = lower value
# [8] = locus YJR075W, strain HOC1, stronger effect = lower value
# [9] = locus YMR263W, strain SAP30, stronger effect = lower value
# [10] = locus YNL153C, strain GIM3, stronger effect = lower value
# [11] = locus YNL175C, strain NOP13, stronger effect = lower value
# [12] = locus YNL197C, strain WHI3, stronger effect = lower value
# [13] = locus YNL224C, strain SQS1, stronger effect = lower value
# [14] = locus YNL322C, strain KRE1, stronger effect = lower value
# [15] = locus YOR083W, strain WHI5 (second series), stronger effect = lower value
# [16] = locus YPL055C, strain LGE1, stronger effect = lower value
SMILES,normalized growth [1],normalized growth [2],normalized growth [3],"normalized growth (locus YDR150W, strain NUM1, stronger effect = lower value)",normalized growth [4],normalized growth [5],normalized growth [6],normalized growth [7],normalized growth [8],normalized growth [9],"normalized growth (locus YNL128W, strain TEP1, stronger effect = lower value)",normalized growth [10],normalized growth [11],normalized growth [12],normalized growth [13],normalized growth [14],normalized growth [15],normalized growth [16]
CC(N)(Cc1ccc(O)cc1)C(=O)O (centres undefined),1.03 (inactive),0.969 (inactive) and 1.01 (inactive),0.991 (inactive) and 1.01 (inactive),1 (inactive),1 (inactive) and 1.03 (inactive),0.984 (inactive) and 1 (inactive),1.02 (inactive),1.03 (inactive),1.02 (inactive),1.01 (inactive),0.984 (inactive),0.998 (inactive) and 1.02 (inactive),0.97 (inactive) and 1.01 (inactive),0.975 (inactive) and 0.984 (inactive),1.01 (inactive) and 1 (inactive),1.03 (inactive),0.974 (inactive) and 1 (inactive),1.01 (inactive) and 1.02 (inactive)
CC(N)(Cc1ccc(O)c(O)c1)C(=O)O (centres undefined),0.956 (inactive),0.961 (inactive) and 1 (inactive),0.914 (active) and 0.963 (inactive),,1.02 (inactive) and 1.01 (inactive),1.01 (inactive),1.01 (inactive) and 0.992 (inactive),0.862 (inactive),0.984 (inactive) and 0.975 (inactive),1.01 (inactive),,0.971 (inactive),1.01 (inactive) and 1 (inactive),1.01 (inactive),1.01 (inactive),1.02 (inactive) and 1.01 (inactive),1.01 (inactive) and 0.993 (inactive),0.943 (inactive)
